PubChem BioAssay (Tox21)
“And” between values parts separate entries of the source, which are not always exact repeats. Equal entries are not always repeated. Records with an inconclusive call do not appear. The source holds several records for some structures; these can differ, active in one and inactive in another. The source made the active and inactive calls. Unless noted, calls follow the shape of the dose curve; as a rule, active = well fitted curve in the direction sought with a large enough effect in the repeat runs; inconclusive = weak or mixed curves; inactive = no such curve, though single readings can be large; an effect the other way counts as inactive or inconclusive.

How the values were obtained:
[1] = biological target: Thyrotropin receptor (Homo sapiens) (UniProt P16473); assay: qHTS assay to identify small molecule agonists of the thyroid stimulating hormone receptor (TSHR) signaling pathway (AID 1224843; calls by dose curve; also: nearly all actives have a fitted effect of over 45% in size)
Sequence of Thyrotropin receptor (Homo sapiens) (P16473 whole entry, looked up): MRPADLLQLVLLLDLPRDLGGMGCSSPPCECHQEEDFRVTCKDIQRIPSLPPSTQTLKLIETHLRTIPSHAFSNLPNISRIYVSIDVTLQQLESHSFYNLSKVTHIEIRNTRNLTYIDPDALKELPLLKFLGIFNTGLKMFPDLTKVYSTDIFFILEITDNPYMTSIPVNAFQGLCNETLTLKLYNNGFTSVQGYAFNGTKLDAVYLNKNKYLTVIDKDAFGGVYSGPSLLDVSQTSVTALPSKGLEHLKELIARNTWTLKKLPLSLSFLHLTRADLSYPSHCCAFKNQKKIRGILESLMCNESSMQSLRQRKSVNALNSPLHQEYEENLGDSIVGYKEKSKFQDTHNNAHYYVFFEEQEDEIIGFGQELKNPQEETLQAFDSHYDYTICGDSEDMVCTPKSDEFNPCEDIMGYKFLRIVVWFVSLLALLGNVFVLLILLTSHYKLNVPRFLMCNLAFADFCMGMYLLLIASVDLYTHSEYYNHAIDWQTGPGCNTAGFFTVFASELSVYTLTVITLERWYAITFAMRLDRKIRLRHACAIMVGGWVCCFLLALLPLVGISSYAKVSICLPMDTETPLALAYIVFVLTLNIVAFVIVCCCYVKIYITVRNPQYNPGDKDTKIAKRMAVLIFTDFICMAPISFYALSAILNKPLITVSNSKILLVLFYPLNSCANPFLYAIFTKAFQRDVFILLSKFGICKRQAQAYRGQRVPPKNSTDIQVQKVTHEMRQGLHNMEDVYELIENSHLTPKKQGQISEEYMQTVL
Outline: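 TSHR-expressing HEK293 cells (800 per well) were exposed to compounds for 30 min at room temperature. cAMP was then detected by HTRF competition with cAMP-d2 and anti-cAMP cryptate, read after 1 h at room temperature. Fifteen concentrations, triplicate.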

[2] = qHTS assay to identify small molecule agonists of H2AX (AID 1224845; active = well fitted activation curve with a large enough effect in the signal ratio in the repeat runs, not every such curve was filed as active; the % refers to the signal ratio)
Outline: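 Wild-type CHO-K1 cells plated overnight, then exposed 3 hr at 37C to compounds at 15 concentrations (0.76% DMSO). Lysed, then HTRF anti-pH2AX(S139)-cryptate/anti-H2AX-d2 detection after 24 hr at room temperature; emissions 665 and 620 nm.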

[3] = qHTS assay to identify small molecule agonists of the hypoxia (HIF-1) signaling pathway (AID 1224846; active = well fitted activation curve with a large enough effect in the signal ratio in the repeat runs, not every such curve was filed as active; the % refers to the signal ratio)
Outline: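 HRE-bla ME-180 cells (beta-lactamase reporter under hypoxia response element) were plated at 2,000 cells/well in medium with 0.5% dialyzed FBS, rested 5 hrs, then given compounds in DMSO for 17 hrs at 37C, 5% CO2. Reporter induction was read with CCF4-AM FRET substrate.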

[4] = qHTS assay to identify small molecule agonists of H2AX - cell viability counter screen (AID 1224847; calls by dose curve; also: nearly all actives have a fitted effect of over 30% in size; also: potency is read from the fitted curve at half-maximal effect)
Outline: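 Counter-screen for viability: CellTiter-Glo ATP luminescence read after 3 h compound treatment (15-point titration, 0.76% DMSO final) of CHO-K1 cells at 37C, with 30 min room-temperature reagent incubation.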

[5] = qHTS assay to identify small molecule antagonists of the estrogen related receptor (ERR) signaling pathway from Tox21 library (AID 1224848); also: nearly all actives have a fitted effect of over 50% in size; also: potency is read from the fitted curve at half-maximal effect
Outline: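 Cells: ERR line, 2,000/well; 6 h preincubation 37 C/5% CO2. Cpd in DMSO via pin tool; 18 h, 37 C. ONE-Glo, 30 min RT, luminescence.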

[6] = qHTS assay to identify small molecule agonists of the estrogen related receptor (ERR) signaling pathway from Tox21 library (AID 1224849; calls by dose curve; also: nearly all actives have a fitted effect of over 15% in size); conditions: ERR reporter cell line, ONE-Glo luciferase, 18 h
Outline: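 ERR reporter cell line (NTP) seeded, rested 6 h at 37 C/5% CO2, then pinned with Tox21 compounds in DMSO. After 18 h at 37 C, ONE-Glo luciferase luminescence was read following 30 min at room temperature.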

[7] = qHTS RealTime-Glo MT Cell Viability Assay in HepG2 cells - 24 hour (AID 1224867); also: nearly all actives have a fitted effect of over 50% in size; also: potency is read from the fitted curve at half-maximal effect
Outline: (§1)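 Cell number in HepG2 cultures estimated from NanoLuc luminescence generated by metabolic reduction of a prosubstrate by living cells. The homogeneous, nonlytic format allowed repeated reads at 0, 8, 16, 24, 32 and 40 h of compound exposure.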

[8] = qHTS RealTime-Glo MT Cell Viability Assay in HEK293 cells - 32 hour (AID 1224868); also: nearly all actives have a fitted effect of over 50% in size; also: potency is read from the fitted curve at half-maximal effect
Outline: (§2)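 Homogeneous bioluminescent viability format in HEK293 cells (600 cells/well). Following 5 h at 37 C/5% CO2, 23 nL compound was pintooled; the signal was measured repeatedly during 40 h incubation.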

[9] = A CellTox Green Cytotoxicity Assay to monitor cytotoxicity in HEK293 cells - 0 hour (AID 1224869); also: nearly all actives have a fitted effect of over 50% in size
Outline: (§3)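 HEK293 cells premixed with CellTox Green dye were seeded at 600 cells/well and left 5 h at 37 C/5% CO2 before pin transfer of 23 nL compound in DMSO. Fluorescence from dye bound to dead-cell DNA was read during 40 h treatment.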

[10] = qHTS RealTime-Glo MT Cell Viability Assay in HepG2 cells - 40 hour (AID 1224870); also: nearly all actives have a fitted effect of over 50% in size
Outline: (§4)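 HepG2 cells mixed with RealTime-Glo MT reagents (NanoLuc plus cell-permeant prosubstrate) were seeded at 600 cells/well, incubated 5 h at 37 C/5% CO2, then pinned with compounds in DMSO; nonlytic luminescence tracked viability during 40 h treatment.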

[11] = A CellTox Green Cytotoxicity Assay to monitor cytotoxicity in HEK293 cells - 40 hour (AID 1224871); also: nearly all actives have a fitted effect of over 45% in size; also: potency is read from the fitted curve at half-maximal effect
Outline: as §3

[12] = qHTS RealTime-Glo MT Cell Viability Assay in HEK293 cells - 16 hour (AID 1224872); also: nearly all actives have a fitted effect of over 50% in size; also: potency is read from the fitted curve at half-maximal effect
Outline: as §2

[13] = qHTS RealTime-Glo MT Cell Viability Assay in HepG2 cells - 8 hour (AID 1224873); also: nearly all actives have a fitted effect of over 55% in size; also: potency is read from the fitted curve at half-maximal effect
Outline: as §4

[14] = qHTS RealTime-Glo MT Cell Viability Assay in HEK293 cells - 40 hour (AID 1224874); conditions: RealTime-Glo luminescence; max response: stronger effect = lower value; also: nearly all actives have a fitted effect of over 50% in size; also: potency is read from the fitted curve at half-maximal effect
Outline: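 HEK293 cells mixed with RealTime-Glo reagents (NanoLuc plus cell-permeant prosubstrate) at 600 cells/well, preincubated 5 h at 37 C/5% CO2, then given 23 nL compound in DMSO. Nonlytic luminescence from viable cells was read at 0, 8, 16, 24, 32 and 40 h.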

[15] = A CellTox Green Cytotoxicity Assay to monitor cytotoxicity in HEK293 cells - 24 hour (AID 1224875); also: nearly all actives have a fitted effect of over 45% in size; also: potency is read from the fitted curve at half-maximal effect
Outline: as §3

[16] = A CellTox Green Cytotoxicity Assay to monitor cytotoxicity in HepG2 cells - 16 hour (AID 1224876); also: nearly all actives have a fitted effect of over 45% in size; also: potency is read from the fitted curve at half-maximal effect
Outline: (§5)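 HepG2 cells were seeded together with the CellTox Green dye at 600 cells/well, left 5 h at 37 C/5% CO2, then given compounds in DMSO. Fluorescence from dye bound to dead-cell DNA was read repeatedly over 40 h of treatment at 37 C.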

[17] = qHTS RealTime-Glo MT Cell Viability Assay in HepG2 cells - 32 hour (AID 1224877); also: nearly all actives have a fitted effect of over 55% in size
Outline: as §1

[18] = A CellTox Green Cytotoxicity Assay to monitor cytotoxicity in HepG2 cells - 24 hour (AID 1224878); also: nearly all actives have a fitted effect of over 45% in size; also: potency is read from the fitted curve at half-maximal effect
Outline: as §5

[19] = A CellTox Green Cytotoxicity Assay to monitor cytotoxicity in HepG2 cells - 40 hour (AID 1224879); also: nearly all actives have a fitted effect of over 40% in size; also: potency is read from the fitted curve at half-maximal effect
Outline: as §5

[20] = qHTS assay to identify small molecule agonists of the hypoxia (HIF-1) signaling pathway - cell viability counter screen (AID 1224844; calls by dose curve; also: nearly all actives have a fitted effect of over 50% in size)
Outline: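 HRE-bla ME-180 cells in medium with 0.5% dialyzed FBS were preincubated 5 hrs at 37C, exposed to compounds for 17 hrs, then viability was read as CellTiter-Glo luminescence after 30 min at room temperature, in the reporter wells.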

[21] = at 92.4 µM (top of the series) unless noted
% is scaled to controls: 0 for no effect and ±100 for the full control effect.

CCC(C)(C)OC
inactive: Potency [1] | Potency [2] | outcome [3] | Potency [4] | Potency [5] | activity change, positive = activation [6, 21] -8.72% | Potency [7] | Potency [8] | Potency [9] | Potency [10] | Potency [11] | Potency [12] | Potency [13] | max response [14] 7.38% | Potency [15] | Potency [16] | Potency [17] | Potency [18] | Potency [19]

CC(C)(c1ccccc1)c1ccccc1
active: Potency [11] 51.1 µM | Potency [15] 51.1 µM
inactive: Potency [1] | Potency [2] | outcome [3] | Potency [4] | Potency [7] | Potency [8] | Potency [9] | Potency [13] | max response [14] -9.58% | Potency [16] | Potency [18] | Potency [19]

O=C(CCc1ccc(O)cc1)c1c(O)cc(O)cc1O
inactive: Potency [1] | Potency [20] | activity change, positive = activation [6, 21] -22.5% | Potency [7] | Potency [9] | Potency [13] | Potency [15] | Potency [16] | Potency [17] | Potency [18] | Potency [19]
active: Potency [8] 39.8 µM | Potency [12] 25.1 µM | Potency [14] 39.8 µM

C=Cc1ccc(S(=O)(=O)O)cc1
inactive: Potency [1] | Potency [2] | outcome [3] | Potency [4] | activity change, positive = activation [6, 21] 6.91% | Potency [7] | Potency [8] | Potency [9] | Potency [10] | Potency [12] | Potency [13] | max response [14] -10.1%
active: Potency [18] 49 µM | Potency [19] 54.9 µM

O=C(/C=C/c1ccc(O)c(O)c1)O[C@@H]1C[C@@](OC(=O)/C=C/c2ccc(O)c(O)c2)(C(=O)O)C[C@@H](O)[C@@H]1O
inactive: Potency [1] | Potency [20] | outcome [3] | Potency [4] | Potency [7] | Potency [8] | Potency [9] | Potency [10] | Potency [11] | Potency [12] | Potency [13] | max response [14] 3.32% | Potency [15] | Potency [16] | Potency [17] | Potency [18] | Potency [19]

C[C@]12CC[C@@H]3c4ccc(O)cc4CC[C@H]3[C@@H]1CC[C@@H]2OC(=O)CCC1CCCC1
active: Potency [4] 56.6 µM | Potency [8] 43.6 µM | Potency [11] 54.9 µM | Potency [12] 49 µM | Potency [14] 43.6 µM | Potency [15] 54.9 µM | Potency [16] 49 µM and 19 µM | Potency [18] 49 µM and 23.9 µM | Potency [19] 54.9 µM and 26.8 µM
inactive: Potency [1] | Potency [20] | outcome [3] | activity change, positive = activation ([6]; at 42.5 µM (top of the series)) -30% | activity change, positive = activation ([6]; at 92.4 µM (top of the series)) -67.7% | Potency [9] | Potency [10]
49 µM (active) and inactive: Potency [7] | Potency [13]

CC(C)=CCC/C(C)=C/CC/C(C)=C/C(=O)OCC(=O)[C@@]1(O)CC[C@H]2[C@@H]3CCC4=CC(=O)C=C[C@]4(C)[C@H]3[C@@H](O)C[C@@]21C
inactive: Potency [1] | Potency [2] | Potency [4] | activity change, positive = activation [6, 21] -50.7% [at 42.5 µM] | Potency [9] | Potency [10] | Potency [11] | Potency [15] | Potency [16] | Potency [18] | Potency [19]
active: Potency [5] 6.68 µM | Potency [8] 4.77 µM | Potency [14] 4.25 µM

Oc1ccc(Cl)c2cccnc12
inactive: Potency [1] | Potency [20] | outcome [3] | Potency [4] | activity change, positive = activation [6, 21] -56.3% [at 42.5 µM] | Potency [7] | Potency [9] | Potency [10] | Potency [12] | Potency [13] | Potency [15] | Potency [16] | Potency [17] | Potency [18]
active: Potency [5] 29.8 µM

OC[C@H]1O[C@@H](n2cnc3c(=S)nc[nH]c32)[C@H](O)[C@@H]1O
inactive: Potency [1] | Potency [20] | outcome [3] | activity change, positive = activation [6, 21] -47.1% [at 42.5 µM] | Potency [7] | Potency [9] | Potency [10] | Potency [12] | Potency [13] | Potency [15] | Potency [16] | Potency [17] | Potency [18] | Potency [19]
active: Potency [4] 3.1 µM | Potency [5] 11.9 µM | Potency [8] 21.3 µM | Potency [14] 21.3 µM

CCCCCCNC(=O)n1cc(F)c(=O)[nH]c1=O
inactive: Potency [1] | Potency [20] | outcome [3] | Potency [4] | Potency [5] | activity change, positive = activation [6, 21] -8.15% [at 42.5 µM] | Potency [7] | Potency [8] | Potency [9] | Potency [10] | Potency [11] | Potency [12] | Potency [13] | max response [14] -6.08% | Potency [15] | Potency [16] | Potency [18] | Potency [19]

COC(=O)CS
inactive: Potency [1] | Potency [20] | outcome [3] | Potency [4] | Potency [7] | Potency [8] | Potency [9] | Potency [10] | Potency [13] | max response [14] 0.933% | Potency [15] | Potency [16] | Potency [17] | Potency [18] | Potency [19]

C=C1C[C@@]23CC[C@H]4[C@@](C)(CCC[C@@]4(C)C(=O)O[C@@H]4O[C@H](CO)[C@@H](O)[C@H](O)[C@H]4O)[C@@H]2CC[C@]1(O[C@@H]1O[C@H](CO)[C@@H](O)[C@H](O[C@@H]2O[C@H](CO)[C@@H](O)[C@H](O)[C@H]2O)[C@H]1O[C@@H]1O[C@H](CO)[C@@H](O)[C@H](O)[C@H]1O)C3
inactive: Potency [1] | Potency [2] | outcome [3] | Potency [4] | activity change, positive = activation [6, 21] 1.6% | Potency [7] | Potency [8] | Potency [9] | Potency [10] | Potency [11] | Potency [13] | max response [14] 3.82% | Potency [15] | Potency [16] | Potency [17] | Potency [18] | Potency [19]

O=C=Nc1cccc(C(F)(F)F)c1
inactive: Potency [1] | Potency [2] | outcome [3] | activity change, positive = activation [6, 21] -56.5% | Potency [7] | Potency [9] | Potency [10] | Potency [12] | Potency [13] | Potency [16] | Potency [17] | Potency [18] | Potency [19]
active: Potency [5] 60.7 µM

C=CC(=O)OCC1CC2CC1C1CCC(COC(=O)C=C)C21 (stereo not given)
active: Potency [11] 49 µM | Potency [15] 49 µM | Potency [18] 49 µM | Potency [19] 38.9 µM
inactive: Potency [1] | Potency [20] | Potency [9] | Potency [16]
